Screening results (PubChem)
HP1b chromo inh: inhibitors of HP1-beta chromodomain binding to methylated histone tails | P83916 | AlphaScreen HP1-beta / biotin-H3K9me3 peptide binding | Potency, µM (doses to about 114 µM), for inactives: top-dose activity change, negative = inhibition, most hits filed as inhibitors | 390,000 compounds, 0.56% hits | AID 540317; further: nearly all actives have a fitted effect of over 70% in size
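AlphaScreen: HP1-beta (50 nM) preformed 30 min with biotin-H3(1-18)K9me3 peptide (50 nM) in PBS pH 7.4, 0.01% Tween-20. Compound added for 30 min at RT, then streptavidin donor/nickel chelate acceptor beads (10 ug/mL) for 30 min.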
JMJD2A Tudor inh: blocks the human JMJD2A Tudor domain. AlphaScreen JMJD2A-Tudor / H3K4me3 peptide binding. 390,000 compounds, 4.4% hits. O75164. Potency, µM (series often up to 114 µM), inactives show at the highest dose activity change, negative = inhibition, usual class: inhibitors; further: on the % scale 0 is the no-effect control and ±100 the full control effect; nearly all actives have a fitted effect of over 50% in size
PLK1 PBD block: blocks phosphopeptide binding to human PLK1 polo-box domain. P53350. Plk1 PBD binding of FITC phosphopeptide, fluorescence polarization. 360,000 compounds, 2.8% hits. Potency, µM, for the others: max response, negative = inhibition, actives largely listed as inhibitors; further: series mostly up to about 57 µM; on the % scale 0 is the no-effect control and ±100 the full control effect; nearly all actives have a fitted effect of over 65% in size
Target sequence (P53350 whole entry, looked up, the tested form may be a part): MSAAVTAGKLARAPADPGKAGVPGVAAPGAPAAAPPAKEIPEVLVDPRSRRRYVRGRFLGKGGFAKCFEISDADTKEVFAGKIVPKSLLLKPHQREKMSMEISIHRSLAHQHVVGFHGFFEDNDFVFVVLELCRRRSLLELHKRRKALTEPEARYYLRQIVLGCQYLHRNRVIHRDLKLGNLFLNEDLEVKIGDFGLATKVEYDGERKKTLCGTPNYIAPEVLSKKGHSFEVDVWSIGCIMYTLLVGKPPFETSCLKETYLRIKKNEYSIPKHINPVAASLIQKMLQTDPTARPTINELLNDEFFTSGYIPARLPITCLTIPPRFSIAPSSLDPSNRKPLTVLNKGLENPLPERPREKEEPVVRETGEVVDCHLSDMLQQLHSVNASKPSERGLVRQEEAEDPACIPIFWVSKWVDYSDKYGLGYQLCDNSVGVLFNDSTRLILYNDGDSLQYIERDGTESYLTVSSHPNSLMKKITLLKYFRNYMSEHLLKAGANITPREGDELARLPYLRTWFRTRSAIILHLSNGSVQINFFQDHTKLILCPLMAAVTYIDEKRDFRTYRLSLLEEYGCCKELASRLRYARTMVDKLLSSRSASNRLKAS
Sfp inh: Sfp phosphopantetheinyl transferase inhibition | Potency, µM, for inactives: largest response in the series, negative = inhibition, actives largely listed as inhibitors | Q9F4F7 | Biochemical Sfp PPTase activity, qHTS | 310,000 compounds, 3.5% hits;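 further: the enzyme is Sfp with the accession as filed and its product quenches rhodamine fluorescence; 0% = enzyme reaction without inhibitor and -100% = no enzyme wells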
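Buffer: 50 mM Hepes-Na pH 7.6, 10 mM MgCl2, 0.01% Nonidet P-40, 0.01% BSA. Enzyme 15 nM, pre-exposed to compound 15 min; substrates then added and fluorescence change tracked over 30 min.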
BAZ2B inh: inhibitors of human BAZ2B bromodomain; Q9UIF8; AlphaScreen BAZ2B-H3K14Ac peptide displacement; Potency, µM (titrated, usually from 114 µM), without a hit: at the highest dose activity change, negative = inhibition, usual class: inhibitors; 360,000 compounds, 4.4% hits; AID 504333; further: on the % scale 0 is the no-effect control and ±100 the full control effect; nearly all actives have a fitted effect of over 60% in size
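BAZ2B (50 nM) with biotin-H3(5-23)K14Ac peptide (50 nM) in PBS pH 7.4, 0.01% Tween-20, preformed 30 min, then compound 30 min at room temperature; top concentration 110uM. AlphaScreen streptavidin donor/nickel chelate acceptor beads (10 ug/mL final), 20 min dark, signal read.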
G9a inh: G9a (human) methyltransferase inhibition; Q96KQ7; G9a H3K9 monomethylation, AlphaScreen, 2 h; Potency, µM (doses to about 102 µM), for inactives: at the highest dose activity, negative = inhibition, most hits filed as inhibitors; 350,000 compounds, 8.8% hits; further: on the % scale 0 is the no-effect control and ±100 the full control effect; nearly all actives have a fitted effect of over 75% in size
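G9a (20 nM) preincubated 15 min RT with compounds, then 500 nM biotinylated H3K9 peptide and 20 uM SAM added; 2 h RT reaction. Monomethyl-H3K9 product detected by AlphaScreen with anti-H3K9me1 antibody, streptavidin donor and anti-rabbit IgG acceptor beads.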
Numbers without * were called inactive; ? = inconclusive; nt = no result shown; ! = not active in a repeat; [ ] = another dose, or the depositor's remark. Sampled rows, rich in hits. Any-hit rate of the full collection: about 12%. The call rests on the fitted dose curve; in most records, active means well fitted curve in the direction sought with a large enough effect; inconclusive means small, poorly fitted or top-dose-only effect, or another doubt; inactive means no such curve, though single readings can be large; an effect the other way counts as inactive or inconclusive. Potency means the concentration at half of the fitted maximal effect.

SMILES	HP1b chromo inh	JMJD2A Tudor inh	PLK1 PBD block	Sfp inh	BAZ2B inh	G9a inh
COc1cccc(CNC(=O)CCc2nc3cc(S(=O)(=O)N4CCOCC4)ccc3n2C)c1	13%	7%	4%	nt	-5%	5%
CC(=O)N1CCN(c2ccc(NC(=O)c3cc4ccccc4o3)cc2)CC1	29%	0%	2%	13%	-24%	-37%
COc1cc2c(cc1OC)CN(Cc1cc(=O)oc3cc(C)c(Cl)cc13)CC2	30%	-15%	-6%	-12%	-9%	10µM*
CSc1ncnc2c1ncn2CCCNCCCN1CCCC1=O	nt	nt	-5%	nt	nt	nt
CCC1=C(c2ccc(C)cc2)S(=O)(=O)N=C1N1CCC(C(=O)NCc2ccc(N(C)C)cc2)CC1	-21%	?	nt	nt	?	13µM*
O=C(CSc1oc(-c2ccc(F)cc2)nc1S(=O)(=O)c1ccc(F)cc1)NCC1CCCO1 (centres undefined)	8%	-17%	4%	1%	8%	?
CCNC(=S)N1CCN(c2ccccn2)CC1	31%	-5%	-19%	?	-1%	7%
CC1CCN(S(=O)(=O)c2ccc(C(=O)OC(C)C(=O)NC3CCCCC3C)cc2)CC1 (centres undefined)	20%	-7%	-1%	6%	-10%	32µM*
Cc1cc(C(=O)NN=C2CCCC2)c2ccccc2n1	6%	11µM*	-16%	nt	-6%	-23%
O=S(=O)(c1ccc(=S)[nH]c1)N1CCCCCC1	32%	4%	?	nt	1%	?
COc1ccc(N2CCN(C(=O)C(OC(C)=O)c3ccccc3)CC2)cc1 (centres undefined)	17%	-3%[57.1 µM]	-4%	10%	-7%	8.9µM*
COc1ccccc1-c1cncnc1Nc1ccc(F)cc1	nt	nt	nt	-6%	nt	nt
NCCSC1CC(=O)N(c2ccc(Cl)c(Cl)c2)C1=O (centres undefined)	58%	-10%	-16%	-14%	?	35µM*
Cc1ccc(OCC(=O)Nc2ccc3c(c2)nc(CCNC(=O)c2ccco2)n3C)cc1	60%	-8%	nt	nt	-9%	0%[59 µM]
Cc1ccc(C#N)c(SCc2ccccc2[N+](=O)[O-])n1	35%	4%	-21%	1%	4%	?
O=C(NNc1nc2cc3c(cc2s1)OCCO3)c1ccccc1	22%	-32%	1%	-2%	-32%	40µM*
CCOC(=O)c1ccccc1NC(=O)C1CC(=O)N(C(C)(C)C)C1 (centres undefined)	18%	?	-5%	18%	1%	25%
Cc1ccc(NC(=O)c2sc3nc(N4CCOCC4)c4c(c3c2N)CC(C)(C)OC4)cc1	33%	-11%	-8%	32µM*	31%	0%[59 µM]
CCN1CCN(Cc2c(OC)ccc3ccccc23)CC1	25%	-14%	-1%	10%	-10%	-3%[12.7 µM]
Cn1ccc(/C=N/N=C2/NC(=O)CS2)n1	39%	-1%	1%	?	-20%	10µM*
Cc1ccc(C)c(Cn2c(=O)n(CCCC(=O)NCCc3ccc(Cl)cc3)c(=O)c3ccccc32)c1	33%	1%	nt	nt	1%	-2%[59 µM]
CCOC(=O)COn1c(=O)c(-c2ccc(F)cc2)[n+]([O-])c2ccccc21	22%	-15%	-22%	4%	11%	-8%
COc1cccc(N2C(=O)c3ccncc3C2=O)c1	10%	-15%	4%	21%	-10%	-10%
Cc1nc2ccccc2n1/N=C/c1ccc([N+](=O)[O-])s1	-23%	-19%	-6%	4%	-33%	50µM*
Cc1nc2ccccn2c1C(=O)N/N=C/c1cc(C)n(-c2ccc(Br)cc2)c1C	-40%	?	-5%	-11%	45µM*	-23%[59 µM]
SMILES	HP1b chromo inh	JMJD2A Tudor inh	PLK1 PBD block	Sfp inh	BAZ2B inh	G9a inh
CCc1nc2ccc(C(=O)N(C)Cc3ccccc3)cn2c1N(CC)Cc1cccc(Br)c1	nt	nt	0%	nt	nt	nt
NS(=O)(=O)c1ccc(NCc2c(F)cccc2Cl)cc1	24%	-11%	2%	3%	-7%	0%
CN(C)CCNC(=O)CCCN1C(=O)c2cccnc2Oc2ccc(Cl)cc21	31%	6%	nt	nt	-2%	-6%[59 µM]
Oc1c(CN2CCOCC2)cc(CN2CCOCC2)c(O)c1O	6.3µM*	11µM*	1.7µM*	nt	nt	nt
Cc1ccc(-c2ccccc2)n1-c1ccc(C(=O)O)cc1	1%	?	?	71µM*	?	10µM*
CN(C)c1c(-c2ccccc2)cc(-c2ccccc2)[nH]c1=O	nt	nt	nt	-19%	-8%	35µM*
Cc1noc(C)c1C(=O)Nc1ccc(Cl)cc1C(F)(F)F	27%	-14%	-3%	-6%	8%	2%
O=C(Nc1ccc2c(c1)nc1n2CCN(Cc2ccccc2)C1)NC1CCCCC1	22%	-23%	-18%	-1%	-3%	22µM*
COc1cccc(N=Cc2nc(-c3ccccc3)oc2OC(C)=O)c1	26%	-11%	?	-16%	-2%	50µM*
COC(=O)[C@@]1(Cc2ccc(OC)cc2)[C@H]2c3cc(C(=O)N(C)C)n(CCc4ccc(O)c(OC)c4)c3C[C@H]2CN1C(=O)c1ccccc1	nt	nt	nt	21%	nt	nt
CC(NC(=O)CSc1nnc(CC(=O)Nc2ccc(Cl)c(Cl)c2)n1C)c1ccccc1 (centres undefined)	53%	-21%	-7%	-6%	?	13µM*
O=C(O)CCC(C(=O)O)n1c(O)c(C2=c3ccccc3=NC2=O)sc1=S (centres undefined)	0%	-14%	-11%	-28%	?	?
Cn1nc(C(=O)NCc2ccccc2)c2c1-c1ccccc1S(=O)(=O)C2	16%	-12%	-13%	9%	?	-12%
CCOC(=O)C(=Cc1ccc(N(C)C)cc1)C(=O)c1ccccc1	nt	nt	4%	nt	nt	nt
O=c1c2ccccc2sn1-c1nccs1	?	5.6µM*	2.4µM*	2.2µM*	5µM*	1.4µM*
COCCN(CC(=O)Nc1cccc(S(=O)(=O)N2CCCC2)c1)Cc1nc2ccccc2c(=O)[nH]1	15%	-22%	-9%	nt	12%	50µM*
CCOCCCNC(=O)/C(C#N)=C/c1ccccc1F	40%	-9%	-16%	9%	-2%	6%
c1ccc2c(CN3CCSCC3)cccc2c1	?	20µM*	-13%	?	?	-5%[0.501 µM]
Cc1ccc(/C=C2\C(=O)ON=C2c2ccccc2)o1	?	-34%	?	15%	-20%	-13%
COc1ccc(N2CCN(C(=O)c3ccc(NS(=O)(=O)c4ccc(F)c(F)c4)cc3)CC2)cc1	3%	89µM*	1%	3%	50µM*	56µM*
O=C(CSc1cccc[n+]1[O-])N1CCCCCC1	16%	-7%	7%	1%	-1%	-32%
CCOc1ccc(S(=O)(=O)Nc2cccc(-c3ccc(N4CCC(C)CC4)nn3)c2)cc1	-11%[57 µM]	-28%	nt	nt	-10%	25µM*
